Type in all cases: functional
For experiment [1], the system named is Plasmodium falciparum. The experiment in a line: GSK_TCMDC: Inhibition of Plasmodium falciparum 3D7 in whole red blood cells, using parasite LDH activity as an index of growth. Test compounds present at 2uM.
In experiment [2] the test system is Plasmodium falciparum. Kind of experiment: GSK_TCMDC: Inhibition of Plasmodium falciparum Dd2 in whole red blood cells, using parasite LDH activity as an index of growth. Test compounds present at 2uM.
The next experiment relates to HepG2. Kind of experiment: GSK_TCMDC: Percent inhibition of human HepG2 cell line. Test compounds present at 10uM.

SMILES strings stand for the structures.

In the case of `CN(C)C(=O)n1cnc(S(=O)(=O)N(C)c2ccc(Cl)cc2)n1.Cl`, the Inhibition in the experiment with Plasmodium falciparum [1] was found to be 88%; in the experiment on Plasmodium falciparum [2], 80%; in the experiment on HepG2, 7%.
In the case of `Oc1cc(Nc2ccnc3cc(-c4cccc(CN5CCOCC5)c4)ccc23)c(F)cc1Cl`, the values for the Inhibition in the experiment on Plasmodium falciparum [1], in the experiment with Plasmodium falciparum [2] and in the experiment on HepG2 were 100%, 89% and 12%, respectively.
On the same counts, the results for `Cc1c(Cc2ccccc2)c(=O)oc2c(C)c3c(cc12)CN(CC(C)c1ccccc1)CO3` (stereo not given) are 98%, 98% and 1%.
For the compound `Cl.N#Cc1ccc2c(c1)CCN(CCC1CCC(NC(=O)Nc3ccnc4ccccc34)CC1)C2` (stereo not given), the Inhibition was 100% with Plasmodium falciparum [1], 77% in the experiment on Plasmodium falciparum [2] and 38% in the experiment with HepG2.
For `O=C(NC1CC1)c1ccc(N2CCCC(COc3ccccc3F)C2)nc1` (stereo not given), in that order: 87%, 92% and 8%.
For `NC(=O)c1ccc(C(=O)Nc2cccc(-c3cccc(-c4nc5cc(C(F)(F)F)ccc5[nH]4)c3)c2)cc1`, in that order: 100%, 36% and 63%.
For `O=C(NCCCN1CCCC1=O)c1cnc(N2CCC(Oc3ccccc3)CC2)c(Cl)c1`, in that order: 97%, 93% and 7%.
Consider `CN1CCC(N2CCN(Cc3ccc(-c4ccc(-c5nc6cc(F)ccc6[nH]5)s4)cc3)CC2)CC1.O=C(O)C(F)(F)F`, for which the figures for the Inhibition with Plasmodium falciparum [1], in the experiment on Plasmodium falciparum [2] and with HepG2 were 100%, 100% and 62%, respectively.
`CNc1ccc(CNCc2ccc(-c3ccc(-c4nc5cccc(C)c5[nH]4)s3)cc2)cc1.O=C(O)C(F)(F)F`: the Inhibition with Plasmodium falciparum [1] is listed as 100%; with Plasmodium falciparum [2], 94%; with HepG2, 29%.
With `Cl.Oc1cc(-c2nc(C3(CNCc4ccc(Cl)cc4)CCCCC3)[nH]c2-c2ccncc2)ccc1Cl`, the Inhibition with Plasmodium falciparum [1] came out at 100%; with Plasmodium falciparum [2] it was 99%; in the experiment on HepG2 it was 35%.

For the origin of these results see ChEMBL document CHEMBL1157539, “Thousands of chemical starting points for antimalarial lead identification” (Nature, 2010).
